# Values joined by “and” are separate entries in the source; they are usually repeats but may differ in a detail not shown here. Equal values may be shown once. Results filed as inconclusive are left out. Active and inactive are the calls of the source. The calls were made as follows: active = hit-call score of the fitted dose curve at least 0.9, where 1 is the maximum; inconclusive = response in the unintended direction; inactive = score below 0.9.
# Columns and labels:
# [1] = biological target: Glycogen synthase kinase-3 beta (Homo sapiens) (UniProt P49841); test: NVS_ENZ_hGSK3b: NovaScreen (NVS) Enzymatic Assay for human Glycogen Synthase Kinase-3 beta (GSK3b) (AID 2283165)
# Procedure, shortened: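 Recombinant enzyme with specific fluorescent substrate, 1 h, product separated by electrophoretic mobility shift. Primary duplicate screen at 25 uM; actives (e.g. 30% inhibition) followed in singleton concentration-response to 50 uM. Signal loss fitted versus DMSO.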
# [2] = biological target: human IkappaB Kinase alpha (IKKa), CHUK (gene 1147) (UniProt O15111); test: NVS_ENZ_hIKKa: NovaScreen (NVS) Enzymatic Assay for human IkappaB Kinase alpha (IKKa) (AID 2283167)
# Procedure, shortened: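 Cell-free recombinant human IKKa with fluorescent substrate, product separated by electrophoretic mobility shift; read 1 hour after dosing. Primary screen duplicate at 25 uM, actives then concentration-response up to 50 uM; loss of signal relative to DMSO.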
# [3] = biological target: human Insulin Receptor (InsR), INSR (gene 3643) (UniProt P06213); test: NVS_ENZ_hInsR: NovaScreen (NVS) Enzymatic Assay for human Insulin Receptor (InsR) (AID 2283168)
# Procedure, shortened: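 Fluorescent substrate phosphorylation by recombinant kinase, product resolved by electrophoretic mobility shift, read 1 h after dosing. Screened in duplicate at 25 uM; hits (e.g., 30% inhibition) run in concentration-response to 50 uM; DMSO as baseline.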
# [4] = biological target: human Mitogen-Activated Protein Kinase 1 (MAPK 1), MAPK1 (gene 5594) (UniProt P28482); test: NVS_ENZ_hMAPK1: NovaScreen (NVS) Enzymatic Assay for human Mitogen-Activated Protein Kinase 1 (MAPK 1) (AID 2283175)
# Procedure, shortened: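 Cell-free recombinant human MAPK1 enzymatic assay, fluorescence/electrophoretic mobility shift read at 1 h; loss of signal vs DMSO. Primary screen in duplicate at 25 uM; actives (e.g. ≥30% inhibition) run as concentration-response up to 50 uM.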
# [5] = biological target: Mitogen-activated protein kinase 3 (Homo sapiens) (UniProt P27361); test: NVS_ENZ_hMAPK3: NovaScreen (NVS) Enzymatic Assay for human Mitogen-Activated Protein Kinase 3 (MAPK 3) (AID 2283177)
# Procedure, shortened: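 Cell-free enzymatic assay with recombinant protein and specific substrate; fluorescence and electrophoretic mobility shift read-out 1 h after dosing. Primary screen duplicate at 25 uM; actives then run in concentration-response up to 50 uM, loss of signal versus DMSO.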
# [6] = biological target: human MAP Kinase-Activated Protein Kinase 2 (MAPKAPK2), MAPKAPK2 (gene 9261) (UniProt P49137); test: NVS_ENZ_hMAPKAPK2: NovaScreen (NVS) Enzymatic Assay for human MAP Kinase-Activated Protein Kinase 2 (MAPKAPK2) (AID 2283178)
# Procedure, shortened: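 Cell-free recombinant human MAPKAPK2 activity measured by fluorescence with electrophoretic mobility shift separation of substrate and product, 1 hr after dosing. Loss of signal versus DMSO; primary screen at 25 uM, concentration-response up to 50 uM.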
# [7] = biological target: human MET Proto-Oncogene, Receptor Tyrosine Kinase (MET), MET (gene 4233) (UniProt P08581); test: NVS_ENZ_hMet: NovaScreen (NVS) Enzymatic Assay for human MET Proto-Oncogene, Receptor Tyrosine Kinase (MET) (AID 2283180)
# Procedure, shortened: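 Cell-free MET kinase assay using recombinant protein and fluorescent substrate, with mobility-shift separation; read 1 h after dosing. Primary duplicate at 25 uM; actives in singleton concentration-response to 50 uM maximum. Signal loss versus DMSO.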
# [8] = biological target: Collagenase 3 (Homo sapiens) (UniProt P45452); test: NVS_ENZ_hMMP13: NovaScreen (NVS) Enzymatic Assay for human Matrix Metalloproteinase-13 (MMP13) (AID 2283182)
# Procedure, shortened: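 Recombinant MMP13 cleaving fluorescent substrate, cell-free, measured 1 h after dosing. Primary duplicate screen at 25 uM; actives tested in concentration-response up to 50 uM; loss of signal relative to DMSO.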
# [9] = biological target: human Matrix Metalloproteinase-7 (MMP7), MMP7 (gene 4316) (UniProt P09237); test: NVS_ENZ_hMMP7: NovaScreen (NVS) Enzymatic Assay for human Matrix Metalloproteinase-7 (MMP7) (AID 2283183)
# Procedure, shortened: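 Cell-free fluorescence enzymatic assay read 1 h after compound addition, activity loss analyzed against DMSO. Primary duplicate testing at 25 uM; compounds meeting threshold rerun in singleton concentration-response up to 50 uM.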
# [10] = biological target: human Matrix Metalloproteinase-2 (MMP2), MMP2 (gene 4313) (UniProt P08253); test: NVS_ENZ_hMMP2: NovaScreen (NVS) Enzymatic Assay for human Matrix Metalloproteinase-2 (MMP2) (AID 2283184)
# Procedure, shortened: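 Cell-free recombinant MMP2 activity with a fluorescent substrate, read 1 h after dosing. Primary screen in duplicate at 25 uM; actives then run in concentration series; loss of signal fitted versus DMSO.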
# [11] = biological target: human Matrix Metalloproteinase-3 (MMP3), MMP3 (gene 4314) (UniProt P08254); test: NVS_ENZ_hMMP3: NovaScreen (NVS) Enzymatic Assay for human Matrix Metalloproteinase-3 (MMP3) (AID 2283185)
# Procedure, shortened: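 Cell-free recombinant human MMP3 activity, fluorescence intensity read 1 h after dosing. Primary screen duplicate at 25 uM, actives retested in concentration series; loss of signal vs DMSO baseline.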
# [12] = biological target: human Mitogen- and Stress-activated Protein Kinase-1 (Msk1), RPS6KA5 (gene 9252) (UniProt O75582); test: NVS_ENZ_hMsk1: NovaScreen (NVS) Enzymatic Assay for human Mitogen- and Stress-activated Protein Kinase-1 (Msk1) (AID 2283187)
# Procedure, shortened: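 Recombinant kinase with fluorescent substrate; product separated by electrophoretic mobility shift, read 1 h after dosing. Screened in duplicate at 25 uM; hits (e.g. ≥30% inhibition) tested in concentration–response up to 50 uM. DMSO baseline.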
# [13] = biological target: human p21 Activated Kinase 4 (PAK4), PAK4 (gene 10298) (UniProt O96013); test: NVS_ENZ_hPAK4: NovaScreen (NVS) Enzymatic Assay for human p21 Activated Kinase 4 (PAK4) (AID 2283189)
# Procedure, shortened: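 Cell-free recombinant human PAK4 activity assay; fluorescent substrate and product separated by electrophoretic mobility shift, read 1 h after dosing. Initially tested in duplicate at 25 uM, relative to DMSO baseline.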
# [14] = biological target: human Matrix Metalloproteinase-9 (MMP9), MMP9 (gene 4318) (UniProt P14780); test: NVS_ENZ_hMMP9: NovaScreen (NVS) Enzymatic Assay for human Matrix Metalloproteinase-9 (MMP9) (AID 2283190);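 also: cell-free recombinant MMP9 protease activity read by fluorescent substrate signal; active means inhibition seen as loss of fluorescence signal versus DMSO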
# Procedure, shortened: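 Extracted enzyme, fluorescent substrate, 1 h post-dose read. Single conc 25 uM in duplicate, then concentration series for actives. Activity = signal loss relative to DMSO negative control.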
# [15] = biological target: human Phosphodiesterase 4A1 (PDE4A1), PDE4A (gene 5141) (UniProt P27815); test: NVS_ENZ_hPDE4A1: NovaScreen (NVS) Enzymatic Assay for human Phosphodiesterase 4A1 (PDE4A1) (AID 2283191)
# Procedure, shortened: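 Cell-free recombinant human PDE4A1 with fluorescent substrate; product separated by electrophoretic mobility shift, 1 h. Screened at 25 uM, then up to 50 uM in concentration-response; loss of signal fitted against DMSO.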
# [16] = biological target: cAMP-dependent protein kinase catalytic subunit alpha (Homo sapiens) (UniProt P17612); test: NVS_ENZ_hPKA: NovaScreen (NVS) Enzymatic Assay for human Protein Kinase A (PKA) (AID 2283192)
# Procedure, shortened: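 Recombinant human PKA with specific fluorescent substrate, product separated by electrophoretic mobility shift, read 1 h after dosing. Primary screen at 25 uM in duplicate; actives then run in concentration-response up to 50 uM, activity relative to DMSO.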
# [17] = biological target: human Phosphodiesterase 5 (PDE5), PDE5A (gene 8654) (UniProt O76074); test: NVS_ENZ_hPDE5: NovaScreen (NVS) Enzymatic Assay for human Phosphodiesterase 5 (PDE5) (AID 2283194)
# Procedure, shortened: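 Recombinant human PDE5 with specific substrate, read 1 h after dosing by fluorescence with electrophoretic mobility-shift separation of substrate and product. Initial single-concentration duplicate screen at 25 uM, actives followed in concentration series; loss of activity versus DMSO.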
# Chain of human Matrix Metalloproteinase-2 (MMP2), MMP2 (gene 4313) (P08253 whole entry, looked up): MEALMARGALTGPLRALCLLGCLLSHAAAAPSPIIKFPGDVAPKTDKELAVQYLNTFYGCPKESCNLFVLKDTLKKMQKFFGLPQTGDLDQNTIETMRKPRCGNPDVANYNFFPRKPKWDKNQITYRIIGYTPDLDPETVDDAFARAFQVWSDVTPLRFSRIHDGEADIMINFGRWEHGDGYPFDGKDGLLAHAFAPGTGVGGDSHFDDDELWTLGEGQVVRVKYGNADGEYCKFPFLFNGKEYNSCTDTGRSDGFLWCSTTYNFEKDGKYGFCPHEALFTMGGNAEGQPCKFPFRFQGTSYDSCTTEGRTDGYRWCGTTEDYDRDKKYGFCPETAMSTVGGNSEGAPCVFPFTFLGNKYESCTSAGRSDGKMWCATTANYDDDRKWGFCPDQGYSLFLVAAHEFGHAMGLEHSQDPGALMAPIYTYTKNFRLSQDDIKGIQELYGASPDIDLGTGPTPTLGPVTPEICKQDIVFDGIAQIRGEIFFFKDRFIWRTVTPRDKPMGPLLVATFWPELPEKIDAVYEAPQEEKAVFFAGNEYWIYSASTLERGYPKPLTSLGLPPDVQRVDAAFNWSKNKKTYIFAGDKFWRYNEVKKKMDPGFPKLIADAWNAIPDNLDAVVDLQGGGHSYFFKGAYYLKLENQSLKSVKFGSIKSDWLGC
# Chain of human Matrix Metalloproteinase-3 (MMP3), MMP3 (gene 4314) (P08254 whole entry, looked up): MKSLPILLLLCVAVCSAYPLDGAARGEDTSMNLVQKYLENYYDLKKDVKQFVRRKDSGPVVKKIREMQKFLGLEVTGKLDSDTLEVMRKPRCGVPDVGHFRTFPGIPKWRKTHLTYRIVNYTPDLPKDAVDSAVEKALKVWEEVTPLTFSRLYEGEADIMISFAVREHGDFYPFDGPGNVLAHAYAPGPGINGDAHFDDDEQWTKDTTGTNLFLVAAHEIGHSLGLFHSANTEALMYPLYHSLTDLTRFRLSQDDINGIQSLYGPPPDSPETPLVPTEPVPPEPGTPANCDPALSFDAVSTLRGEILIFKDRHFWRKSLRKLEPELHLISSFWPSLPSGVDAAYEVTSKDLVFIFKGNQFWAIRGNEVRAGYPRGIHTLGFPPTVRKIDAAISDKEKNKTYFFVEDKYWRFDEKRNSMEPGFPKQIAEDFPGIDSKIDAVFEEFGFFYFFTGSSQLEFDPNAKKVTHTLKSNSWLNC
# Chain of human IkappaB Kinase alpha (IKKa), CHUK (gene 1147) (O15111 whole entry, looked up): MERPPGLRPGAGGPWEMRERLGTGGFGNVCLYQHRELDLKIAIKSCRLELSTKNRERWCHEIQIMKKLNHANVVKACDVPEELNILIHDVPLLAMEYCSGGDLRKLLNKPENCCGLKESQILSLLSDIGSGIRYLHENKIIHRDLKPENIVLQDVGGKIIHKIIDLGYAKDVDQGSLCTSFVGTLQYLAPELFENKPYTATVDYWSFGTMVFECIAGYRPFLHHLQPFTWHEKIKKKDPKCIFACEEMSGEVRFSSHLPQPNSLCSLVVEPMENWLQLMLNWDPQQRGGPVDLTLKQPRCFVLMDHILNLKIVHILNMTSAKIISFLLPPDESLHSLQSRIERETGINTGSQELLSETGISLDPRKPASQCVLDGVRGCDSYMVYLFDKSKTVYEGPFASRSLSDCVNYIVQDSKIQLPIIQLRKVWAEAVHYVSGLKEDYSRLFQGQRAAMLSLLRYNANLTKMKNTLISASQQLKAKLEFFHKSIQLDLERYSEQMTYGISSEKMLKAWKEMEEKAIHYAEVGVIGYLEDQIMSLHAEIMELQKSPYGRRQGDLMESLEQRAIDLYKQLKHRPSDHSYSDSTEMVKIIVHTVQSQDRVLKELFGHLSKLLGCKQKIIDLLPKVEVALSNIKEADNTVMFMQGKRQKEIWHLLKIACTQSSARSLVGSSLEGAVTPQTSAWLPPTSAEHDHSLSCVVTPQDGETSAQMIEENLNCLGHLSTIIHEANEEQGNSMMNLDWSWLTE
# Chain of human Mitogen-Activated Protein Kinase 1 (MAPK 1), MAPK1 (gene 5594) (P28482 whole entry, looked up): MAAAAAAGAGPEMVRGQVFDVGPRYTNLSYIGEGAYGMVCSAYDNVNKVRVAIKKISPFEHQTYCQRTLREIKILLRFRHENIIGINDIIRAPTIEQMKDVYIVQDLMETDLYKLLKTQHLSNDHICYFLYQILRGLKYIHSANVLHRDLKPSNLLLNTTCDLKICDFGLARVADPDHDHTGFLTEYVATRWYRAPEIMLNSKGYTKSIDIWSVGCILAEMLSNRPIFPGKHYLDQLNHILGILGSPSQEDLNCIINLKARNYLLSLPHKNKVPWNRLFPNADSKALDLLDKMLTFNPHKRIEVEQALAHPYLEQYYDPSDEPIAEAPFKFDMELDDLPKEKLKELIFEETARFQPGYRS
# Chain of human MET Proto-Oncogene, Receptor Tyrosine Kinase (MET), MET (gene 4233) (P08581 whole entry, looked up): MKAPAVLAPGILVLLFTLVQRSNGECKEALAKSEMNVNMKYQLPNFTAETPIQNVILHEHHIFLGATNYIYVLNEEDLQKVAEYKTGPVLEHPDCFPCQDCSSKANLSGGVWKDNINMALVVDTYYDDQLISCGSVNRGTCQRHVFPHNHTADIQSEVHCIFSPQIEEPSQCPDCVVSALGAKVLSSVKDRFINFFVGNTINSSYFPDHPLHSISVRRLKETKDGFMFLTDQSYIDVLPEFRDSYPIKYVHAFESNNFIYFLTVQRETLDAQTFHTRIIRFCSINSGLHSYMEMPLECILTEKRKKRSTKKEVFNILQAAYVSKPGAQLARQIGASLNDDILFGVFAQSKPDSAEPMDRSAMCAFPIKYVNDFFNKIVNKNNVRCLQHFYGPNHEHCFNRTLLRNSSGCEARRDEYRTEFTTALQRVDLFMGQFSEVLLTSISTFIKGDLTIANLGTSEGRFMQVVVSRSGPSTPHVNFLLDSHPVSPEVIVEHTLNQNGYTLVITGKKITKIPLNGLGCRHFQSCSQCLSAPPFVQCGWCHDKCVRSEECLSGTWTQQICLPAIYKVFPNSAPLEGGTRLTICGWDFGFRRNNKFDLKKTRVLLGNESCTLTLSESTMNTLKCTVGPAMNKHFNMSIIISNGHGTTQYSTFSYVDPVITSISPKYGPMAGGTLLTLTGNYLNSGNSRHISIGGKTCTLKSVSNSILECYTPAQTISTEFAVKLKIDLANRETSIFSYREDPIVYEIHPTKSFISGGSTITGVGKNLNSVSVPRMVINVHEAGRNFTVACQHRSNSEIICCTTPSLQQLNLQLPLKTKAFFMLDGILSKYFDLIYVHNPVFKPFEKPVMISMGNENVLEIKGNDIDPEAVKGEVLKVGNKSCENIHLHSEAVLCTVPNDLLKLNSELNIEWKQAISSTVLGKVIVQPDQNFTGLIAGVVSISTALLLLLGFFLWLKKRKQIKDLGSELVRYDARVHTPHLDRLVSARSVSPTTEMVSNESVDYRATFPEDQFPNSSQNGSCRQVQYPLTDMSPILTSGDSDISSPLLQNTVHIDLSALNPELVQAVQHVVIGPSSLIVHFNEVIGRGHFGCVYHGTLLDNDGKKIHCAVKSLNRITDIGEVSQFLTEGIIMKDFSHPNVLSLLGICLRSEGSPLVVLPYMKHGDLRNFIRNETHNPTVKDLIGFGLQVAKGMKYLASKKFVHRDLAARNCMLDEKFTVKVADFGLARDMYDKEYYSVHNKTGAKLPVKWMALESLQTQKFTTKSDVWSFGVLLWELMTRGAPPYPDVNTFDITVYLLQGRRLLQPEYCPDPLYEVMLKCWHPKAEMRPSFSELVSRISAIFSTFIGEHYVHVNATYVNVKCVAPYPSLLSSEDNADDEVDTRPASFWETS
# Chain of human Matrix Metalloproteinase-9 (MMP9), MMP9 (gene 4318) (P14780 whole entry, looked up): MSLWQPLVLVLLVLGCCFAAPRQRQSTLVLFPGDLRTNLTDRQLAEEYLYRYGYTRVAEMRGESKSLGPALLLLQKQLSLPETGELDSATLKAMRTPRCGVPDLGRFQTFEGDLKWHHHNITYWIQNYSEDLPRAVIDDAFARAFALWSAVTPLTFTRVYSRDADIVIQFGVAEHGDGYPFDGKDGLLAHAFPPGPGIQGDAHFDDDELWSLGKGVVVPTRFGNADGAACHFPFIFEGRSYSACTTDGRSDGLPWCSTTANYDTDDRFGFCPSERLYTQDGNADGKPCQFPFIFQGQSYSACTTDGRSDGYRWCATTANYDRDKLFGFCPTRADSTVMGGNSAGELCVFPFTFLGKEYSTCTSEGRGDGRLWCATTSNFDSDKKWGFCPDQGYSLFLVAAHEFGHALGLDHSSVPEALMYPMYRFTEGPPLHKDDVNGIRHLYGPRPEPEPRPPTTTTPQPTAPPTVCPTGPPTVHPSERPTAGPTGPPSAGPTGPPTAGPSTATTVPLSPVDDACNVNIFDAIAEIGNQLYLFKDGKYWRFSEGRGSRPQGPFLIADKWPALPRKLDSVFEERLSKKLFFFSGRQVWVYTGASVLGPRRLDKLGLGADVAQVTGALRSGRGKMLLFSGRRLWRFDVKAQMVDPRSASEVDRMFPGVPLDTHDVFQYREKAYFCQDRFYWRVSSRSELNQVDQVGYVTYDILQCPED
# Chain of Glycogen synthase kinase-3 beta (Homo sapiens) (P49841 whole entry, looked up): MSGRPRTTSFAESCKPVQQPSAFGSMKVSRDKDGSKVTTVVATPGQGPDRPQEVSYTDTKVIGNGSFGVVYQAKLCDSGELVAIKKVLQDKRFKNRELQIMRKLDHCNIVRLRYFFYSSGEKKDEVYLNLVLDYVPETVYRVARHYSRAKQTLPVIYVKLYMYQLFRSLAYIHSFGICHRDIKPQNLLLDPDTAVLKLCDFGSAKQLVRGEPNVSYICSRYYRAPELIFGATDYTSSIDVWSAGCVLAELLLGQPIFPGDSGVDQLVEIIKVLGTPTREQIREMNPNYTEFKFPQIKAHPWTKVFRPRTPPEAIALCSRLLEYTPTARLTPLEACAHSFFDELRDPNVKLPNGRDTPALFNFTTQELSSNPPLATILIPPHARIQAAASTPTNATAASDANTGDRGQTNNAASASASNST
# Chain of human Matrix Metalloproteinase-7 (MMP7), MMP7 (gene 4316) (P09237 whole entry, looked up): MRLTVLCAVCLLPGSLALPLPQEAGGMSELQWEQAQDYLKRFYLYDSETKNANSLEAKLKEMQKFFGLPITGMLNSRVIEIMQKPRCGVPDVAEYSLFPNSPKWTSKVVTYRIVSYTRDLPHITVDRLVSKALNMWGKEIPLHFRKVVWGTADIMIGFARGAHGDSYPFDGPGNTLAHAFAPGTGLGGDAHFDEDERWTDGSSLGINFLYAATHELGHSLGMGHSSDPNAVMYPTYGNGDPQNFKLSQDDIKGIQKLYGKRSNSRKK
structure (smiles),measurement,setting,value
O=S(=O)(O)C(F)(F)C(F)(F)C(F)(F)C(F)(F)C(F)(F)C(F)(F)C(F)(F)C(F)(F)F,AC50,[1],39.3 µM (active)
same,AC50,[2],27.2 µM (active) and 25.9 µM (active)
same,AC50,[3],11.7 µM (active)
same,AC50,[4],34.9 µM (active) and 41 µM (active)
same,AC50,[5],32.7 µM (active)
same,outcome,[6],inactive
same,AC50,[7],36.1 µM (active) and 40.4 µM (active)
same,AC50,[8],7.53 µM (active) and 43 µM (active)
same,AC50,[9],1.73 µM (active)
same,outcome,[10],inactive
same,AC50,[11],22.6 µM (active) [middle of 4 runs]
same,AC50,[12],24.1 µM (active)
same,AC50,[13],25 µM (active)
same,outcome,[14],inactive
same,AC50,[15],5.35 µM (active)
same,AC50,[16],36.3 µM (active) and 47.7 µM (active)
same,AC50,[17],25 µM (active) and 21.9 µM (active)
